Out of some 310,000 compounds screened, about 17,000 (5.5%) were called active. Where a call stands in place of a potency, no number is given. Not shown: some 11% with an inconclusive outcome. The call rests on the fitted dose curve; in most records, active means well fitted inhibition curve with a large enough effect; inconclusive means small, poorly fitted or top-dose-only effect, or effect the other way; inactive means no such curve, though single readings can be large or run the other way. Only a selection was taken, and actives are over-represented in it overall.
Molecular target: Nuclear receptor ROR-gamma (Mus musculus) (UniProt P51450)
Assay: qHTS for inhibitors of ROR gamma transcriptional activity; further: nearly all actives have a fitted effect of over 60% in size
Settings: Drosophila S2 Gal4-RORgamma UAS-luciferase reporter, 20 h; series mostly up to 53.6 µM
How it was run: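 Compounds are pin-transferred onto Drosophila Schneider cells expressing a copper-inducible Gal4–ROR gamma transactivation domain fusion. After 1 hr, copper sulfate is added to 700 uM final; luciferase is read 20 hr later.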
Potency means the concentration at half of the fitted maximal effect.

Chain of Nuclear receptor ROR-gamma (Mus musculus) (P51450 whole entry, looked up): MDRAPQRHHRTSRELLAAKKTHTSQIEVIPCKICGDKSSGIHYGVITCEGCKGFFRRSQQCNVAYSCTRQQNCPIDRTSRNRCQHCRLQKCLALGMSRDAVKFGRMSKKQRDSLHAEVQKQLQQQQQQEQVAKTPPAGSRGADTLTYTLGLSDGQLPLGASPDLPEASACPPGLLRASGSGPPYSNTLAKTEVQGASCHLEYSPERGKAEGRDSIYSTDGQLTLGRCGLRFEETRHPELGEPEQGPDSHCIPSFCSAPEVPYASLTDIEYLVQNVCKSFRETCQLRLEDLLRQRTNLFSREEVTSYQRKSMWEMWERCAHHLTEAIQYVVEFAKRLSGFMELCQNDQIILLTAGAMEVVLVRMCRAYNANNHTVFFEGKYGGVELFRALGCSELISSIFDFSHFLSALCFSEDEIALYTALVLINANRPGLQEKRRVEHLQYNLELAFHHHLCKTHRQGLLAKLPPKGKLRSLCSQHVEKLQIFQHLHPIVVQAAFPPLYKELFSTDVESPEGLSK

SMILES	Potency
CC(=O)N/C(=N/c1nc(C)cc(C)n1)Nc1ccc(F)cc1F	inactive
CC(Oc1ccc(Br)cc1Br)C(=O)NC1CCCC1 (stereo not given)	inactive
CN(C)c1nc(Nc2ccc(Cl)c(Cl)c2)nc(N(C)C)n1	inactive
O=C(Cc1ccc(Br)cc1)NCCN1CCOCC1	inactive
CCCCSCCCNC(=O)C1CCC(CNS(=O)(=O)c2ccc(NC(C)=O)cc2)CC1 (stereo not given)	inactive
CC(C)(C)NC(=O)C(=O)NN=C1CCCCCCC1	inactive
Cc1cccc(C(=O)OCC(=O)Nc2ccc(F)cc2)c1	inactive
CC(C)CCSc1ncnc2c1oc1nc3c(cc12)COC(C)(C)C3	inactive
CN(CCc1ccccn1)C1CCCN(S(=O)(=O)c2ccccc2Cl)C1 (stereo not given)	inactive
CCOc1ccc(S(=O)(=O)Nc2ccc(S(=O)(=O)Nc3cc(OC)ccc3OC)cc2)cc1	inactive
CC(C)(C)SCCNC(=O)c1cccc([N+](=O)[O-])c1	inactive
COCC(=O)Nc1c(C(=O)N2CCCC2)oc2ccccc12	inactive
Cc1nn(C(C)(C)C)c(OC(=O)CC(C)C)c1S(=O)(=O)c1ccccc1	inactive
N#C/C(C(=S)Nc1ccccc1)=C1/NN=C(N2CCOCC2)N1c1ccccc1	1.26 µM (active)
COc1ccc(N2C(=O)CC(Sc3n[nH]c(-c4ccc(C)cc4)n3)C2=O)cc1 (stereo not given)	20 µM (active)
CC1=CC(C)(C)N(C(=O)CSc2nccn2C)c2cc(C)ccc21	11.2 µM (active)
O=C(CN(C(=O)c1csnn1)c1ccc(Br)cc1)NC1CCCC1	inactive
CCCCCCn1cc(C(=O)O)c(=O)c2cc(F)c(N3CCCCC3)cc21	inactive
CC(C)=C(NC(=O)c1ccco1)C(=O)NCCc1nc2ccccc2[nH]1	inactive
CCn1nc(NC(=O)c2ccco2)c2cc3ccc(C)cc3nc21	inactive
COc1ccc(NS(=O)(=O)c2ccc(Oc3c(C#N)cccc3C#N)cc2)cc1	7.94 µM (active)
O=C(N/N=C/c1ccc([N+](=O)[O-])o1)c1cn(-c2ccccc2)nc1-c1ccc(F)cc1	inactive
CC(NC(=O)C1CCCN(S(=O)(=O)c2ccc(-n3cnnn3)cc2)C1)c1ccc(F)cc1 (stereo not given)	inactive
CCOC(=O)c1ccc(NC(=O)Cn2nnc(-c3ccc(C)cc3)n2)cc1	inactive
CCc1[nH]nc(C(=O)N2CCCC(CO)(Cc3ccc(F)cc3F)C2)c1C (stereo not given)	inactive
COc1ccccc1-n1nnnc1S(=O)(=O)Cc1ccc(Cl)cc1	11.2 µM (active)
COC(=O)CN1C(=O)[C@H]2[C@@H](/C=C/c3ccccc3)N3C(=O)CN(Cc4ccccc4)C(=O)[C@@]3(Cc3ccccc3)[C@H]2C1=O	inactive
COc1ccc(CNC(=O)[C@H](Cc2c[nH]c3ccccc23)NC(C)=O)cc1OC	inactive
Cc1cc(C)cc(C(=O)OCC(=O)NCCNC(=O)COC(=O)c2cc(C)cc(C)c2)c1	0.0708 µM (active)
CCOC(=O)c1c(S(=O)(=O)Nc2cccc(Cl)c2)c(C)n(C)c1C	inactive

From PubChem BioAssay AID2551 (National Center for Advancing Translational Sciences (NCATS), 2010)
